High-throughput results as filed in PubChem.
G9a inh: blocks human histone lysine methyltransferase G9a; Q96KQ7; Potency, µM (titrated, usually from 102 µM), usual class: inhibitors; G9a H3K9 monomethylation, AlphaScreen, 2 h; 8.8% of 350,000 active; further: nearly all actives have a fitted effect of over 75% in size
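Step 1: enzyme (final 20 nM) with compound, 15 min RT. Step 2: substrate peptide 500 nM and SAM 20 uM, 2 h RT. Step 3: anti-H3K9me1 antibody and AlphaScreen beads, 10 min, then plate read.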
PLK1 PBD inh: blocks phosphopeptide binding to human PLK1 polo-box domain; Plk1 PBD binding of FITC phosphopeptide, fluorescence polarization; Potency, µM, actives largely listed as inhibitors; AID 720504; P53350; 2.8% of 360,000 active; further: series mostly up to about 57 µM; nearly all actives have a fitted effect of over 65% in size
Target sequence (P53350 whole entry, looked up, the tested form may be a part): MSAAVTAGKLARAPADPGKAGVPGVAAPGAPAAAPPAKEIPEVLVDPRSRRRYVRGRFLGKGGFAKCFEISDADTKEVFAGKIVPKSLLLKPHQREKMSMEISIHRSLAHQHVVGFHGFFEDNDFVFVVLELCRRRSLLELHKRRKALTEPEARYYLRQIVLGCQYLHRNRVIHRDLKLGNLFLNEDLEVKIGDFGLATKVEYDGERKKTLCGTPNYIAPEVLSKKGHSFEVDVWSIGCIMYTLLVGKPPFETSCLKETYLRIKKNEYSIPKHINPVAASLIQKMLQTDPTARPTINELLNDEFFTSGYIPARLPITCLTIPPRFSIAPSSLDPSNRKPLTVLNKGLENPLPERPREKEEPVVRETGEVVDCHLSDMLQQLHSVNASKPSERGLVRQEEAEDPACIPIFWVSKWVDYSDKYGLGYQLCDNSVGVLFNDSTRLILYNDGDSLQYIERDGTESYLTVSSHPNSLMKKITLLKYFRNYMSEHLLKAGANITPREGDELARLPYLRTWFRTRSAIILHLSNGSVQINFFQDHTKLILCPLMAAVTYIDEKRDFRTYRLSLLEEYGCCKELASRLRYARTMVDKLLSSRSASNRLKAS
ALOX12 inh: blocks human arachidonate 12S-lipoxygenase. P18054. purified 12hLO, xylenol orange hydroperoxide absorbance. Potency, µM (titrated, usually from 108 µM), actives largely listed as inhibitors. 1.1% of 580,000 active. AID 1671190
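Purified human 12hLO (150 nM final) in 25 mM Hepes, 0.01% Triton X-100, pH 7.0 was preincubated 15 min at room temperature with compound. Then 40 uM arachidonic acid was added, 30 min. Hydroperoxide was read by Fe-XO absorbance ratio 573/405 nm.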
BAZ2B inh: inhibitors of human BAZ2B bromodomain. Q9UIF8. AlphaScreen BAZ2B-H3K14Ac peptide displacement. Potency, µM (titrated, usually from 114 µM), hits mostly inhibitors. 4.4% of 360,000 active; further: nearly all actives have a fitted effect of over 60% in size
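AlphaScreen displacement: compounds (up to 110uM) incubated 30 min at room temperature with a preformed 50 nM BAZ2B/50 nM biotinylated H3K14Ac peptide complex in PBS pH 7.4 with Tween-20. Donor and acceptor beads at 10 ug/mL final added, 20 min light-protected before reading.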
JMJD2A Tudor inh: blocks the human JMJD2A Tudor domain; AlphaScreen JMJD2A-Tudor / H3K4me3 peptide binding; 4.4% of 390,000 active; Potency, µM (highest dose often 114 µM), actives largely listed as inhibitors; O75164; further: nearly all actives have a fitted effect of over 50% in size
HP1b chromo inh: inhibitors of HP1-beta chromodomain binding to methylated histone tails | AlphaScreen HP1-beta / biotin-H3K9me3 peptide binding | Potency, µM (doses to about 114 µM), usual class: inhibitors | AID 540317 | P83916 | 0.56% of 390,000 active; further: nearly all actives have a fitted effect of over 70% in size
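AlphaScreen: HP1-beta (50 nM) preformed 30 min with biotin-H3(1-18)K9me3 peptide (50 nM) in PBS pH 7.4, 0.01% Tween-20. Compound added for 30 min at RT, then streptavidin donor/nickel chelate acceptor beads (10 ug/mL) for 30 min.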
Hits are given with their value; 0 = inactive; ? = inconclusive; - = not tested or not shown; ! = not confirmed by another sample; [ ] = dose if it differs, or a comment. A selection: hits, their analogues and other compounds. The true share with any hit is near 9%. The call rests on the fitted dose curve; in most records, active means well fitted curve in the direction sought with a large enough effect; inconclusive means small, poorly fitted or top-dose-only effect, or another doubt; inactive means no such curve, though single readings can be large; an effect the other way counts as inactive or inconclusive.

SMILES	G9a inh	PLK1 PBD inh	ALOX12 inh	BAZ2B inh	JMJD2A Tudor inh	HP1b chromo inh
CC(C)CCCCCCCCCCCCCCC(=O)O	-	-	0	-	-	-
O=C1CC(N2CCN(C3CC(=O)N(CCc4ccccc4)C3=O)CC2)C(=O)N1CCc1ccccc1 (configuration not stated)	0	0	0	0	0	0
COc1ccc(NC(=S)N(CCc2c(C)[nH]c3ccccc23)Cc2ccco2)cc1	0	0	0	?	?	0
Cc1ccc(-n2[nH]c(CSc3nnnn3-c3ccccc3)cc2=O)cc1	-	-	50µM	-	-	-
CCCCN(C)CC(O)Cn1cc(/C=C/C(=O)c2ccc(OCC)cc2)c2ccccc21 (configuration not stated)	50.1µM!	-	0	?	50.1µM	?
O=c1cc(C(F)(F)F)[nH]c(=S)[nH]1	-	-	0.79µM	-	-	-
O=C(OCCCOC(=O)c1cc[n+]([O-])cc1)c1cc[n+]([O-])cc1	0	0	0	0	0	0
COc1cc([N+](=O)[O-])ccc1NC(=O)CCCOc1cccc(C)c1C	?	0	0	0	0	0
Cc1cccc(NC(=S)NNC(=O)c2cccc([N+](=O)[O-])c2)c1	20µM	0	0	?	0	0
S=c1[nH]nc(-c2ccccc2Cl)n1CC1CCCO1 (configuration not stated)	5.01µM	0	0	0	39.8µM	0
O=C(NCCN1CCOCC1)c1cc2ccccc2oc1=O	0	0	0	0	0	0
COc1ccc(C(=O)Nc2cccc3nc(C)ccc23)cc1OC	0	0	0	0	0	0
Cc1nc2ccn(Cc3cccs3)c(=O)c2cc1C(=O)N1CCN(c2ccc(F)cc2)CC1	0	-	0	0	?	0
S=C1NC=NC2N=CNC12 (configuration not stated)	22µM	-	-	-	-	-
C/C(=N\NC(=O)c1ccc(N)cc1)C1CC1	0	0	0	0	0	0
COc1ccc(/C=C/C(=O)Nc2nc3n(n2)C(c2ccccc2)C=C(c2ccccc2)N3)cc1 (configuration not stated)	0	-	0	0	0	0
O=C1CCCC2=C1C(c1ccccc1)c1c([nH]n(-c3ccccc3)c1=O)N2 (configuration not stated)	-	-	0	-	-	-
CCOCCCN1C(=O)C(O)=C(C(C)=O)C1c1cccs1 (configuration not stated)	-	0	0	-	89µM	0
COc1cccc(-c2cc(C(=O)Nc3ccc([N+](=O)[O-])cn3)c3ccccc3n2)c1	7.94µM	0	0	?	0	0
COCCCn1c(SCC(=O)Nc2ccc(NC(C)=O)cc2)nc2sc3c(c2c1=O)CCC3	44.7µM	0	0	0	0	0
O=C(Cn1cnc2sc3c(c2c1=O)CCC3)NC1CCS(=O)(=O)C1 (configuration not stated)	-	-	0	-	-	-
O=C(Nc1cccc(C(F)(F)F)c1)N1CC2CC(C1)[C@H]1CCCC(=O)N1C2 (some centres not stated)	-	-	0	-	-	-
COC(=O)CCC(=O)Nc1sc(C)c(C)c1C(N)=O	2.82µM	4.74µM	?	0	?	?
CSc1ccc(C(=S)N2CCN(C)CC2)cc1	?	30µM	0	0	0	0
Cc1cc(NC(=O)Nc2csc3c2CCCC3)ccc1Br	0	-	0	0	0	0
SMILES	G9a inh	PLK1 PBD inh	ALOX12 inh	BAZ2B inh	JMJD2A Tudor inh	HP1b chromo inh
CC1CCN(c2nc3ccc(C(=O)NCCCN4CCCCC4)cc3s2)CC1	-	0	?	0	0	0
CCOC(=O)COn1c(=O)c(-c2ccc(OC)c(OC)c2)[n+]([O-])c2ccccc21	22µM	-	?	0	-	-
COCCNC(=O)c1ccc2c(=O)n(Cc3ccco3)c(SCC(=O)Nc3ccc(OC)cc3OC)nc2c1	0	?	0	0	56.2µM	0
Fc1ccc(C2c3cccn3CCN2C(=S)Nc2cccc(F)c2)cc1 (configuration not stated)	0	0	0	?	0	0
Cc1cc(C)nc(NS(=O)(=O)c2ccc(NC(=O)c3ccc(S(=O)(=O)N4CC(C)OC(C)C4)cc3)cc2)n1 (configuration not stated)	8.9µM	0	0	0	0	0
c1ccc(Nc2c(-c3c[nH]c4ccccc34)nc3ccccn23)cc1	?	-	0	0	?	?
CC1=C(C(=O)O)N2C(=O)C(NC(=O)c3nn(C)c(C)c3Cl)C2SC1 (configuration not stated)	8.9µM	?	?	0	?	0
COC(=O)c1ccc2nc(NC(=O)CSCC(=O)OCC(=O)c3ccccc3)sc2c1	7.9µM	?	0	0	?	0
COc1ccc(N2CCN(C(=O)CSc3nc4c(c(=O)n(C)c(=O)n4C)n3C(C)C)CC2)cc1	50µM	0	0	0	0	0
COc1ccc(CN/C(C)=C(/C#N)C(N)=O)cc1OC	0	27µM	0	0	0	?
C=CCOc1ccc(C(c2c(O)nc(SC)[nH]c2=O)c2c(O)nc(SC)[nH]c2=O)cc1	-	12µM	?	-	0	0
Cc1ccc(-c2n[nH]c(=S)n2/N=C/c2cccn2C)cc1	1.1µM	0	25µM	0	22µM	0
O=C(Nc1nnc2n1CCS2)c1ccc(F)cc1F	2.24µM	-	0	50.1µM	50.1µM	0
Cc1cc(/C=C2/SC(=S)N(c3cccc(C(F)(F)F)c3)C2=O)c(C)n1-c1cccnc1	-	0	-	-	?	?
C=CCNC(=S)Nc1sc2c(c1C(N)=O)CCCC2	18µM	13µM	?	0	0	?
Cn1c(Cn2c3ccccc3c3ccccc32)n[nH]c1=S	7.9µM	0	0	0	0	0
COC1CN(c2ccc(C)cc2)C12CCN(C(=O)c1ccco1)CC2 (configuration not stated)	-	-	0	-	-	-
C=CCNC(=S)/C(=C(\[O-])c1ccc(Cl)cc1)[n+]1ccccc1	-	0	0	0	0	0
COc1ccc(N2CCN(c3cc(C)c4cccc(C)c4n3)CC2)cc1	13µM	0	0	?	22µM	?
CC(=O)c1ccc(NC(=O)C2=CC(c3ccc(C)cc3)=NS(=O)(=O)N2C)cc1	14.1µM	-	0	?	?	0
Oc1cncc(-c2cccnc2)c1	0[0.501 µM]	0	0	0	0	0
C1=Nc2c(Nc3ccccc3)ncnc2Oc2ccccc21	0	0	0	0	0	0
O=C(/C=C/c1ccccc1)Nn1cnnc1	0	0	0	0	0	0
Clc1cccc(-c2sc(Nc3ccccc3)n[n+]2-c2ccccc2)c1Cl	-	?	?	?	?	0
Cc1cc(NN)nc2ccc(Cl)cc12	14µM	0	?	0	?	0
O=C1C(=O)c2c(C(=O)c3ccccc3)coc2-c2ccccc21	45µM	?	?	?	0	0
CCOC(=O)CC(=O)c1[nH]c(C)c(C(=O)OCC)c1C	0	0	0	79µM	0	0
